CSC inhib – cancer stem cell viability inhibitors, primary screen, luminescence; cancer stem cell-like cells viability; inhibition, % at 7.5 µM; 300,000 compounds, 1.1% hits; in the data active means inhibition above about 75%; inconclusive means no clear call, values can overlap the other calls; tested in HMLE shEcad cells
Mdm2-MdmX inh – inhibitors of human Mdm2-MdmX association, primary screen, cell-based, luminescence, split luciferase, SaOS-2, uHTS; Protein Mdm4 (Homo sapiens) + E3 ubiquitin-protein ligase Mdm2 (Homo sapiens), …; SaOS-2 split-luciferase Mdm2/MdmX complementation; inhibition, % at 8 µM; 330,000 compounds, 3% hits; AID 485346, 2010;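 active means inhibition of at least 50% at 8 µM in the primary screen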
Calb FLC – C. albicans growth inhibition with fluconazole, primary screen, CaCi-2 strain, Alamar Blue fluorescence | C. albicans CaCi-2 (fluconazole-resistant clinical isolate) + fluconazole, 48 h | growth inhibition, % (test concentration not listed) | 300,000 compounds, 0.57% hits | AID 1979, 2009;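 active means growth inhibition above about 58% in most replicates, limit read from the data, passing the limit was not always enough; inconclusive means exactly half the replicates above a set limit; inactive means most replicates below a set limit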;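 further: all wells also contain fluconazole at 8 µg/ml as a sub-toxic cotreatment; 0% = median of DMSO wells and 100% = median of geldanamycin control wells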
PP1 counter – PP1-alpha phosphatase inhibitors, primary screen, counter-screen for PP5 inhibitor project, biochemical, fluorescence, OMFP substrate, single point. Serine/threonine-protein phosphatase PP1-alpha catalytic subunit (Homo sapiens), P62136. purified PP1alpha. inhibition, % at 6.7 µM. 320,000 compounds, 0.9% hits;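 active means inhibition above the mean inhibition of all tested compounds plus 3 SD, computed separately for each screening campaign, cut at about 15% in these data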
Beta apoptosis – inhibitors of cytokine-induced beta cell apoptosis, primary screen, luminescence; INS-1E cytokine-induced death, ATP luminescence, 48 h; percent of positive-control rescue, neutral wells zero; protection from apoptosis, % (no concentration beside the values); 300,000 compounds, 0.8% hits; AID 435005, 2010;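 active means Every replicate reaches about 75%, or at least half do and their mean reaches it too, limit read from the data; inconclusive means At least half of replicates reach the limit but their mean does not; inactive means Under half of replicates reach the limit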;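 further: 0% = cytokine-treated negative control wells and 100% = positive control rescue; higher means more ATP so stronger rescue from cytokine killing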
PP5 primary – PP5 phosphatase inhibitors, primary screen, biochemical, fluorescence; purified PP5c, OMFP substrate fluorescence; inhibition, % at 6.7 µM; AID 1987, 2009; 320,000 compounds, 0.18% hits; Serine/threonine-protein phosphatase 5 (Homo sapiens), P53041;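 active means inhibition above the campaign's mean inhibition across all tested compounds plus 3 SD, cut at about 9.5% in these data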;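 further: 0% = DMSO only and 100% = 100 µM cantharidin control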
Target sequence (P53041 whole entry, looked up): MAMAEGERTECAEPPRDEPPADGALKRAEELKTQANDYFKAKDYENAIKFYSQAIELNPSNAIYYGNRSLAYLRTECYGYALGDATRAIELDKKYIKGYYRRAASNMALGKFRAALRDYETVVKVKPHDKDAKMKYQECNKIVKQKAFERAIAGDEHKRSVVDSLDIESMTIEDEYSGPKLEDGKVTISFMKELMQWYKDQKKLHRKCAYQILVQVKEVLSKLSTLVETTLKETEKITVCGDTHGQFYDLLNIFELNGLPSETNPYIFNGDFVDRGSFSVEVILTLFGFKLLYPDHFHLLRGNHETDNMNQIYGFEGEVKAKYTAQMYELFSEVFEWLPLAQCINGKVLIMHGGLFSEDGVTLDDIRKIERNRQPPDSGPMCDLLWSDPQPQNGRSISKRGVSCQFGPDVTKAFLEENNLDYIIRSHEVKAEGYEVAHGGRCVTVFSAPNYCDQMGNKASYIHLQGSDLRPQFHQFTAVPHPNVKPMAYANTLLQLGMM
Mdm2-MdmX conf – Mdm2-MdmX complex disruptors, retested hits, confirmation, luminescence, single concentration; 10,000 compounds, 55% hits; shares compounds with Mdm2-MdmX inh; Mdm2-MdmX binding, luminescent assay; inhibition, % at 8 µM; in the data active means inhibition above about 40%
Full FLuc ctr – full-length luciferase signal inhibition, confirmation, counter-screen for Mdm2/MdmX interaction inhibitor project, cell-based, single concentration, SaOS-2; SaOS-2 full-length luciferase counterscreen, luminescence; inhibition, % at 8 µM; 6,200 compounds, 77% hits; shares compounds with Mdm2-MdmX inh;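 active means mean inhibition at 8 µM reaching about 37%, which flags the compound as non-specific, limit read from the data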;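 further: p53-null SaOS-2 cells with luciferase driven by a doxycycline-inducible promoter; compound on cells about two nights before reading with doxycycline added after day one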
* = called active by the depositor; ? = inconclusive; · = no result given. Hits are enriched below; roughly 4.9% of the tested compounds scored in any of these assays.

SMILES | CSC inhib | Mdm2-MdmX inh | Calb FLC | PP1 counter | Beta apoptosis | PP5 primary | Mdm2-MdmX conf | Full FLuc ctr
CC(NC(=O)COc1ccccc1F)C1CC2CCC1C2 (stereo not drawn) | -10 | 12 | 8 | -2 | -5 | -1 | · | ·
Cc1ccc(NCc2nnc(SCC(=O)c3ccc4c(c3)OCCO4)o2)c(C)c1 | · | 57* | 5 | 1 | · | 0 | 7 | ·
COc1ccc(CN(C(=O)c2ccc(-c3ccccc3)[nH]2)C(C(=O)NC(C)(C)C)c2ccncc2)cc1 (stereo not drawn) | 24 | 52* | 18 | 3 | -5 | 2 | 38 | 83*
CC(C)c1nnc(NC(=O)CC(=O)Nc2ccccc2C(=O)O)s1 | -7 | 67* | -11 | -5 | 0 | -2 | 47* | 74*
O=S(=O)(Cc1ccccc1)c1cnc2ccccc2n1 | 4 | 59* | -5 | -5 | -15 | 1 | 14 | ·
Cn1c(/C=C/c2cccc([N+](=O)[O-])c2)c([N+](=O)[O-])c(=O)n(C)c1=O | 32 | 84* | 94* | -1 | -20 | 2 | 52* | 43*
Cc1ccc(C2=NOC3(CC(=O)N(c4ccc(C)cc4)C3=O)C2)cc1 (stereo not drawn) | -10 | 9 | -30 | -5 | -3 | -1 | · | ·
CC(C)n1cc(/C=C2/NC(=O)N(c3cccc(Cl)c3)C2=O)c2ccccc21 | 54 | 62* | 7 | 3 | · | 1 | 65* | 43*
COC(=O)c1cc(=O)n(Cc2ccc(OC)c(OC)c2)c(=Nc2ccc(F)cc2)s1 | 97* | 76* | 10 | 0 | -15 | 2 | 33 | 98*
CN(CC(=O)NCCc1ccc(S(N)(=O)=O)cc1)CC(=O)Nc1ccccc1C(F)(F)F | 8 | -8 | · | · | 2 | · | · | ·
CC(C)(C)OC(=O)N1CCC(NC(=O)c2[nH]cnc2C(=O)Nc2ccc(Cl)cc2)CC1 | 89* | 52* | · | 0 | -8 | 0 | 53* | 53*
CCOc1ccc(-c2ccc(SCC(=O)NC3CCCCC3)nn2)cc1 | -8 | 14 | -2 | 0 | -9 | 0 | · | ·
CC1CCCCC1NC(=O)Cc1ccc(S(=O)(=O)N2CCOCC2)s1 (stereo not drawn) | -4 | 28 | 15 | -4 | · | 0 | · | ·
O=C(/C=C/c1ccccc1Cl)c1ccc(O)cc1 | 25 | 55* | 4 | 1 | -3 | 2 | 12 | ·
Cc1ccccc1-n1nnnc1Sc1nnnn1-c1ccccc1 | 19 | 98* | · | -2 | 60 | 5 | 83* | 54*
CCOc1ncccc1C(=O)N1CCN(c2cccc(C)c2C)CC1 | · | · | 4 | · | · | · | · | ·
N/C(CCS(=O)(=O)c1ccc(Cl)cc1)=N\OC(=O)c1ccccc1C(F)(F)F | 10 | 94* | 17 | 2 | · | 4 | 93* | 23
O=C(NCCCn1ccnc1)c1cn(-c2ccccc2)nc1-c1ccccc1 | 2 | 9 | 10 | -15 | 1 | 4 | · | ·
C=C(C)C1Cc2nc(N)nc(C)c2C1 (stereo not drawn) | -16 | -8 | 3 | -2 | · | 1 | · | ·
CC(=O)c1cn(-c2ccc(Cl)cc2)c(=O)n(Cc2ccc(F)cc2)c1=O | 5 | -10 | 15 | 1 | 14 | 2 | · | ·
CCn1c(=O)oc2cc(NC(=O)CCl)ccc21 | -12 | 66* | 4 | 0 | 2 | 0 | 32 | ·
CCc1ccc(CNC(=O)C2CCCN(c3nnc(C)c4c(C)n(-c5ccccc5)nc34)C2)cc1 (stereo not drawn) | 5 | 44 | ? | 9 | 34 | 3 | · | ·
Cc1ccc(S(=O)(=O)c2c(C)nn(C(C)(C)C)c2OC(=O)C2CCCC2)cc1 | 33 | 70* | -4 | 0 | -12 | 4 | 24 | ·
Cc1ccc(-c2cc(C(=O)N/N=C/c3ccccc3O)n[nH]2)o1 | 79* | 53* | 21 | 7 | 44 | 1 | 53* | 47*
CN(C)S(=O)(=O)c1ccc(N2CCCC2)c(C(=O)NNC(=O)COc2cccc(F)c2)c1 | -9 | -17 | · | -3 | 0 | -3 | · | ·
SMILES | CSC inhib | Mdm2-MdmX inh | Calb FLC | PP1 counter | Beta apoptosis | PP5 primary | Mdm2-MdmX conf | Full FLuc ctr
COc1ccc(S(=O)(=O)N2CCN(C(=O)NCc3ccc(OC)c(OC)c3)CC2)cc1 | -9 | 9 | -4 | 1 | -3 | 4 | · | ·
CCOC(=O)CN1C(=O)/C(=C/c2c(F)cccc2Cl)Oc2ccccc21 | 16 | 9 | -5 | 2 | -1 | 2 | · | ·
Nc1ccc(N2CCCCC2)cc1N1CCCCC1 | 26 | 80* | 0 | -4 | 113* | 3 | 20 | ·
COc1ccc2cc(C)c(SCC(=O)Nc3cc(C)on3)nc2c1 | · | 50 | 1 | 2 | · | 1 | 10 | ·
COc1cc(/C=N/Nc2nc(C)cc(=O)[nH]2)ccc1OC(=O)c1cccnc1 | -10 | 23 | -26 | -2 | 8 | 1 | · | ·
COc1ccc(OC)c(NC(=O)c2cccc(NC(=O)c3ccccc3)c2)c1 | 1 | 21 | 12 | 0 | · | 5 | · | ·
CC1CCN(C(=O)c2ccc3c(c2)OCO3)CC1 | 4 | 16 | 0 | -1 | 0 | -3 | · | ·
CC(C)=CCC/C(C)=C/CNC(=O)C[C@H]1C[C@H](C(=O)N2CCOCC2)[C@@]2(C)c3[nH]c4ccc(Cl)cc4c3CCN2C1=O | · | 88* | · | · | · | · | 12 | ·
CCC(C)Sc1ccc(-c2nc3cc(C)ccn3c2NC2CCCCC2)cc1 (stereo not drawn) | · | 85* | · | · | · | · | -42 | ·
CCOC(=O)C1=C(C)NC(C)=C(C(=O)OCC)C1c1ccccc1/C=C/C(=O)OC(C)(C)C | 99* | 72* | · | 7 | 39 | 6 | 31 | ·
C=CC(=O)Nc1cccc(Oc2ncnc3[nH]cc(-c4cnc5ccccc5c4)c23)c1 | · | 93* | · | · | -53 | · | 79* | 59*

Bioassay records as filed in PubChem.
